Many of the other results were omitted from the sample, so hits are more common in it than they were.
TDP1 cell noCPT – qHTS for Inhibitors of human tyrosyl-DNA phosphodiesterase 1 (TDP1): qHTS in cells in absence of CPT | 15% of 420,000 active | Potency, µM (series often up to 46.2 µM), hits mostly inhibitors | DT40 Tdp1-/- hTDP1 cells, no CPT, ATP luminescence, 48 h; note: nearly all actives have a fitted effect of over 55% in size
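No-CPT arm: Tdp1-/-;hTDP1 DT40 cells (400/well) plus compounds, incubated ≥48 hr at 37 °C. Readout CellTiter-Glo luminescence.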
HT1080 IDH1KD tx – kills HT-1080 cells with IDH1 knockdown; HT-1080 IDH1 knockdown viability, ATP luminescence, 48 h; Potency, µM (titrated, usually from 46.1 µM), most hits filed as cytotoxic; 2% of 360,000 active; AID 686971
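Cytotoxicity counter-line: IDH1KD HT-1080, 48 h, CellTiter-Glo. Curves classed by r2, magnitude and activity.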
HT1080NT lethal – kills 2HG-producing HT-1080-NT fibrosarcoma cells; HT-1080-NT fibrosarcoma viability, CellTiter-Glo ATP luminescence, 48 h; 1.6% of 360,000 active; Potency, µM (doses to about 46.1 µM), actives largely listed as cytotoxic;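 note: NT is the 2HG producing partner of a matched IDH1 knockdown line; nearly all actives have a fitted effect of over 55% in size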
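Fibrosarcoma NT cells, 750 per well in 5% FBS RPMI, were exposed to compound for 48 hours. Viability: CellTiter-Glo luminescence.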
12-LOX inh – blocks human arachidonate 12S-lipoxygenase. P18054. purified 12hLO, xylenol orange hydroperoxide absorbance. Potency, µM (series often up to 108 µM), most hits filed as inhibitors. 1.1% of 580,000 active. AID 1671190
Target sequence (P18054 whole entry, looked up): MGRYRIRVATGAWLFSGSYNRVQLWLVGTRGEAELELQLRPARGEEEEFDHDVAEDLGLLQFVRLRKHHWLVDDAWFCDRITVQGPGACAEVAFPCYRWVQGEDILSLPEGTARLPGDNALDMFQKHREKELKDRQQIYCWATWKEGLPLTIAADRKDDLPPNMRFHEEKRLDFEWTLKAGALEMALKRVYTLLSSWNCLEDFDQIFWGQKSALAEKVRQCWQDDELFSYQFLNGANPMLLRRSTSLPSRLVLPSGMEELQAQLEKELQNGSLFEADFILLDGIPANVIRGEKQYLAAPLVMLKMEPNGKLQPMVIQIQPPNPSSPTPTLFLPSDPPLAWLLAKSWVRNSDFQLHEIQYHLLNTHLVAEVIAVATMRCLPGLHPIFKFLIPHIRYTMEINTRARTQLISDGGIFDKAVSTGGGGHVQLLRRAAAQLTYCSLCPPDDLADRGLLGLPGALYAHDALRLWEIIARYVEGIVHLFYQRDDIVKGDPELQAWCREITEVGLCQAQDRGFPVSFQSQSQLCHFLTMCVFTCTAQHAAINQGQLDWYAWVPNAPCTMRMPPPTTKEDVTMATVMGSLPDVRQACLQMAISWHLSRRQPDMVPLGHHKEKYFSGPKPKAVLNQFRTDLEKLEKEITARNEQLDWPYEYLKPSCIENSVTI
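Hydroperoxide product was detected by ferrous iron/xylenol orange as the 573 to 405 nm absorbance ratio. Arachidonic acid at 40 uM (final) was turned over for 30 min at room temperature by 150 nM human 12hLO, pH 7.0 Hepes buffer, after 15 min compound preincubation.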
DT40 TDP1 CPT – growth inhibition of DT40 Tdp1-/-;hTDP1 cells with camptothecin (screen for TDP1 inhibitors); chicken DT40 Tdp1-/-;hTDP1 cells + 20 nM CPT, ATP luminescence, 48 h; Potency, µM (titrated, usually from 46.2 µM), usual class: inhibitors; 12% of 420,000 active; note: nearly all actives have a fitted effect of over 55% in size
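Chicken DT40 Tdp1-/- cells complemented with human TDP1, 400 cells/well, exposed to compounds plus 20 nM camptothecin for at least 48 h at 37 C; viability read as ATP content by CellTiter-Glo luminescence.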
IL-1B inflam inh – inhibitors of inflammasome signaling (IL-1 beta secretion) | THP-1 LPS/ATP IL-1B secretion, AlphaLISA, 16 h; stronger effect = lower value | activity change, % at 57.5 µM | 4.7% of 360,000 active; in the data active = activity change below about -50%; inconclusive = mostly about -30% to -49%
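Secreted IL-1B measured by AlphaLISA bead assay after 16 h compound exposure of THP-1 cells; compounds (final up to 57.5 uM) added 1 h before LPS (250 ng/mL) and ATP (1.25 mM) stimulation; lower signal means less secretion.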
Hits are given with their value; ! = a repeat was not active. Unless noted, calls come from the whole dose curve; as a rule, active = well fitted curve in the direction sought with a large enough effect; inconclusive = small, poorly fitted or top-dose-only effect, or another doubt; inactive = no such curve, though single readings can be large; an effect the other way counts as inactive or inconclusive.

`COc1cc(C(O)c2nc(C(=O)NCCN3CCOCC3)cs2)cc(OC)c1OC` (stereo not drawn) gave 12-LOX inh inactive.
Screening CNC(=O)N1CCC(Cc2nncn2C)C1 (stereo not drawn) returned 12-LOX inh inactive.
Screening COc1ccc2cc(C(C)C(=O)Nc3cccc(S(=O)(=O)N(C)C)c3)ccc2c1 (stereo not drawn) returned TDP1 cell noCPT 23µM, HT1080 IDH1KD tx inactive, HT1080NT lethal inconclusive, 12-LOX inh inconclusive, DT40 TDP1 CPT inconclusive and IL-1B inflam inh inactive.
For COc1ccc(CN(Cc2ccco2)C(=O)COc2ccc(Cl)cc2C)cc1 the results were TDP1 cell noCPT 21µM, 12-LOX inh inactive and DT40 TDP1 CPT inconclusive.
Screening Cc1ccc(C(=O)N2C(=S)C(c3ccc(F)cc3)=NC23CCN(C)CC3)cc1 returned TDP1 cell noCPT 4.6µM, HT1080 IDH1KD tx 18µM, HT1080NT lethal inconclusive, 12-LOX inh inconclusive, DT40 TDP1 CPT 5.2µM and IL-1B inflam inh inactive.
CC(C)(C)n1nnnc1C(c1ccc(C(F)(F)F)cc1)N(Cc1ccccc1)Cc1ccco1 (stereo not drawn) was read as TDP1 cell noCPT inconclusive, HT1080 IDH1KD tx inactive, HT1080NT lethal inconclusive, 12-LOX inh inactive, DT40 TDP1 CPT 21µM and IL-1B inflam inh inactive.
`Cc1ccc(S(=O)(=O)N(CC(=O)N=Nc2c(O)[nH]c3ccccc23)c2cccc(C)c2)cc1` gave TDP1 cell noCPT 21µM, HT1080 IDH1KD tx 13µM, HT1080NT lethal inconclusive, 12-LOX inh inactive, DT40 TDP1 CPT inconclusive and IL-1B inflam inh inactive.
For CCNc1nc(C#N)nc(N2CCOCC2)n1 the results were TDP1 cell noCPT 13µM and DT40 TDP1 CPT inconclusive.
`CCN(C(=O)c1cnc(NC(C)C)cc1C(F)(F)F)c1ccc(Cl)cc1Cl` gave TDP1 cell noCPT 16µM, HT1080 IDH1KD tx inconclusive, HT1080NT lethal inconclusive, 12-LOX inh inactive, DT40 TDP1 CPT 8.2µM and IL-1B inflam inh inactive.
Screening N#CC(C#N)=Cc1cc2ccccc2nc1N1CCCCC1 returned TDP1 cell noCPT 21µM, HT1080 IDH1KD tx inactive, HT1080NT lethal inactive, 12-LOX inh inactive, DT40 TDP1 CPT 21µM and IL-1B inflam inh -104.
For CCSc1ncc(Cl)c(C(=O)N(Cc2ccc(N(C)C)cc2)C2CCS(=O)(=O)C2)n1 (stereo not drawn) the results were TDP1 cell noCPT inactive, HT1080 IDH1KD tx inactive, HT1080NT lethal inactive, 12-LOX inh inconclusive, DT40 TDP1 CPT inconclusive and IL-1B inflam inh inactive.
For CNC(=O)[C@H]1O[C@@H](n2cnc3c(NCc4cccc(I)c4)nc(Cl)nc32)[C@H](O)[C@@H]1O the results were TDP1 cell noCPT 21µM!, HT1080 IDH1KD tx inactive, HT1080NT lethal inactive, 12-LOX inh inconclusive, DT40 TDP1 CPT inconclusive and IL-1B inflam inh -89.
S=C(NCCc1ccccc1)Nc1ccc(Cl)cc1NC(=S)NCCc1ccccc1 was read as 12-LOX inh 17.8µM.
Screening COCc1c(C(=O)OCC(=O)c2c(N)n(CC(C)C)c(=O)n(C)c2=O)oc2ccccc12 returned TDP1 cell noCPT 21µM, HT1080 IDH1KD tx inactive, HT1080NT lethal inactive, 12-LOX inh inactive, DT40 TDP1 CPT 18µM and IL-1B inflam inh inactive.
Screening CCCOc1ccc(/C=C/c2[nH]c(=O)[nH]c(=O)c2[N+](=O)[O-])cc1OCC returned TDP1 cell noCPT inactive, HT1080 IDH1KD tx inactive, HT1080NT lethal inactive, 12-LOX inh inactive, DT40 TDP1 CPT inactive and IL-1B inflam inh inactive.
Screening Cc1cc(C(=O)N2CCN(c3ccccc3O)CC2)c(C)o1 returned TDP1 cell noCPT inactive, HT1080 IDH1KD tx inactive, HT1080NT lethal inactive, 12-LOX inh inactive, DT40 TDP1 CPT inactive and IL-1B inflam inh inactive.
For COc1ccc(C(CNc2ccc(S(=O)(=O)N3CCCC3)cc2[N+](=O)[O-])N2CCCC2)cc1 (stereo not drawn) the results were TDP1 cell noCPT inconclusive, HT1080 IDH1KD tx inconclusive, HT1080NT lethal inconclusive, 12-LOX inh inactive, DT40 TDP1 CPT inconclusive and IL-1B inflam inh inactive.
`CCOC(=O)N1CCN(Cc2cc(Cl)c3cccnc3c2O)CC1` gave TDP1 cell noCPT 0.46µM, HT1080 IDH1KD tx 3.3µM, HT1080NT lethal 5.8µM, 12-LOX inh inconclusive, DT40 TDP1 CPT 0.82µM and IL-1B inflam inh inactive.
COc1ccc(C2c3c(n(C)c4ccccc34)C(=O)N2CC(=O)Nc2ccccc2F)cc1 (stereo not drawn) was read as TDP1 cell noCPT inconclusive, 12-LOX inh inactive and DT40 TDP1 CPT 16µM.
`C[C@H]1C[C@H]2[C@@H]3CCC4=CC(=O)C=C[C@]4(C)[C@@]3(F)[C@@H](O)C[C@]2(C)[C@@]1(O)C(=O)CO` gave TDP1 cell noCPT inactive, HT1080 IDH1KD tx inactive, HT1080NT lethal inconclusive, 12-LOX inh inactive, DT40 TDP1 CPT inactive and IL-1B inflam inh -59.
Screening COC(=O)c1cc(CNC(=O)c2ccccc2OCc2c(C)noc2C)ccc1OC returned TDP1 cell noCPT inactive, HT1080 IDH1KD tx inactive, HT1080NT lethal inactive, 12-LOX inh inconclusive, DT40 TDP1 CPT inactive and IL-1B inflam inh inactive.
COc1cc(CNC(=O)c2ccccc2-c2nc(-c3ccc(Cl)cc3)no2)cc(OC)c1OC was read as 12-LOX inh inactive.
For COc1cc(CNCc2ccccn2)ccc1OCc1ccccc1Cl the results were TDP1 cell noCPT inconclusive, HT1080 IDH1KD tx inactive, HT1080NT lethal inactive, 12-LOX inh inactive, DT40 TDP1 CPT inconclusive and IL-1B inflam inh inactive.
`Cc1ccc(-n2nc(C)c3c(C)cc(=O)n(CC(=O)Nc4cccc(C)c4C)c32)cc1` gave TDP1 cell noCPT 1.2µM, 12-LOX inh inactive and DT40 TDP1 CPT inactive.
`Fc1ccc(C(c2ccc(F)cc2)N2CCN(C/C=C\c3ccccc3)CC2)cc1` gave TDP1 cell noCPT 21µM, 12-LOX inh inconclusive and DT40 TDP1 CPT 24µM.
Screening C=Cc1ccc(Cn2nc(-c3ccc(C)c(S(=O)(=O)N4CCCC4)c3)ccc2=O)cc1 returned 12-LOX inh inactive.
For O=C(Cc1ccc(N2CCCC2=O)cc1)N1CCN(C(=O)C2CC2)CC1 the results were 12-LOX inh inactive.
CCC(C)NC(=O)CN1C(=O)N(c2ccc(C(C)C)cc2)S(=O)(=O)c2ccccc21 (stereo not drawn) was read as 12-LOX inh inactive.
Screening CCO[C@@H]1OC(C(=O)N2CCOCC2)=C[C@H](c2ccc(C(F)(F)F)cc2)[C@H]1CCCO returned TDP1 cell noCPT inconclusive, HT1080 IDH1KD tx inactive, HT1080NT lethal inactive, 12-LOX inh inactive, DT40 TDP1 CPT 15µM and IL-1B inflam inh inactive.
Screening CC(=O)Nc1ccc(OCC(C)C)cc1 returned 12-LOX inh inactive.
COc1ccccc1N1CCN(C(=O)CCn2cnc3ccccc3c2=O)CC1 was read as 12-LOX inh inactive.
For N#CC1=C(N)Oc2cc(N)ccc2C1c1cc(Br)cs1 (stereo not drawn) the results were TDP1 cell noCPT inconclusive, HT1080 IDH1KD tx 2.9µM, HT1080NT lethal 2.1µM, 12-LOX inh inactive, DT40 TDP1 CPT inconclusive and IL-1B inflam inh -66.
